Only a selection was taken, and hits are over-represented in it overall.
Shiga toxin inh – Shiga toxin inhibition | Vero cells, Shiga toxin protein synthesis inhibition reporter | inhibition, % at 38.7 µM | 290,000 tested, 9.2% active; in the data active = inhibition mostly above about 28%, no sharp cut-off; inactive = mostly below about 43%; also: 0% is about no effect
FBPA Giardia inh – inhibitors of Giardia lamblia fructose-1,6-bisphosphate aldolase; A8B2U2; purified Giardia FBPA; Potency, µM (titrated, usually from 59.6 µM), for inactives: at the top dose activity, negative = inhibition, actives largely listed as inhibitors; 290,000 tested, 0.71% active; AID 2451; also: potency is read from the fitted curve at half-maximal effect; % is scaled to controls: 0 for no effect and ±100 for the full control effect; nearly all actives have a fitted effect of over 55% in size
Target sequence (A8B2U2 whole entry, looked up): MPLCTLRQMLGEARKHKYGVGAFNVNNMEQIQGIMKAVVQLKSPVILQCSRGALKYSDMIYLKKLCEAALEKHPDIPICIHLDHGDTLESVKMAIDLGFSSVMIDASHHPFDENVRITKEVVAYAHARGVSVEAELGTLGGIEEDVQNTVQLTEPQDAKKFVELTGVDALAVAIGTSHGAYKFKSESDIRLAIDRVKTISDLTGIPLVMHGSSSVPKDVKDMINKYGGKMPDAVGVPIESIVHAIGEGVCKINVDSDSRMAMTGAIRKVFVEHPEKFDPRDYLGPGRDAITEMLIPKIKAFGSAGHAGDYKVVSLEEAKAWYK
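Giardia FBPA (40 nM reagent) was preincubated 10 min at RT with compound (up to 57.5 uM final), then substrate plus GAPDH/TPI/NAD/arsenate coupling system with diaphorase/resazurin was added; resorufin fluorescence (525/598 nm) was read after 20 min.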
Cycloheximide cs – affects cycloheximide protein synthesis inhibition readout, counter-screen; cell reporter, cycloheximide protein synthesis inhibition counterscreen; max response, %; 300,000 tested, 12% active; AID 2314; in the data active = max response mostly above about 13%, no sharp cut-off; inactive = mostly below about 14%; also: read at 38.3 µM for the half of the compounds with a filed dose; 0% is about no effect
LmPK inhibitor – LmPK (Leishmania mexicana) enzyme inhibition; purified LmPK, Kinase-Glo ATP luminescence, 1 h; Potency, µM (series often up to 57.5 µM), for the others: at the highest dose activity change, negative = inhibition, hits mostly inhibitors; 290,000 tested, 0.37% active; AID 1721; also: potency is read from the fitted curve at half-maximal effect; % is scaled to controls: 0 for no effect and ±100 for the full control effect
Target sequence (Q27686 whole entry, looked up): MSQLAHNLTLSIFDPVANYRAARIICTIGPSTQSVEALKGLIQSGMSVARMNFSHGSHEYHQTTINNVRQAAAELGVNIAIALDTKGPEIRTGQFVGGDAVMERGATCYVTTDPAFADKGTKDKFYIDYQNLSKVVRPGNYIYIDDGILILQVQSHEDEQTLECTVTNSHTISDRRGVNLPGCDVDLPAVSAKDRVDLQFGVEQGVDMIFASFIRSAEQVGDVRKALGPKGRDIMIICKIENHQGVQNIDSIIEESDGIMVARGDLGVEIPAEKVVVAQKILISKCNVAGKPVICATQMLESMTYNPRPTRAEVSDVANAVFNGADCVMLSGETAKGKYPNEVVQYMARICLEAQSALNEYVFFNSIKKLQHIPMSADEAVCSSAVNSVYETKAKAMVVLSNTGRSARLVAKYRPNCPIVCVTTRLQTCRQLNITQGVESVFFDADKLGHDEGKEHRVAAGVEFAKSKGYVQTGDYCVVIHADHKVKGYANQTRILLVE
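Purified LmPK (0.1 nM) with 0.5 mM PEP and 0.1 mM ADP in imidazole buffer pH 7.2 with MgCl2/KCl, 1 h at room temperature. ATP formed was read by luciferase luminescence and normalized to no-enzyme and uninhibited controls.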
TbPYK inhibitor – blocks Trypanosoma brucei pyruvate kinase; TbPYK enzyme, Kinase-Glo Plus ATP luminescence, 45 min; Potency, µM (top dose mostly 76.8 µM), without a hit: top-dose activity, negative = inhibition, usual class: inhibitors; Q57TT1; 410,000 tested, 0.12% active; also: potency is read from the fitted curve at half-maximal effect; % is scaled to controls: 0 for no effect and ±100 for the full control effect; nearly all actives have a fitted effect of over 50% in size
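Quantitative HTS: titrated library compounds versus trypanosomal pyruvate kinase in TEA buffer (pH 7.2) containing KCl, MgCl2, BSA and Tween-20. Reactions were initiated with ADP, 130 uM final. Kinase-Glo Plus luminescence was read after 45 min at RT.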
RE007 growth inh – less growth of the S. pombe RE007 Vpr strain | S. pombe RE007 Vpr strain, BacTiter-Glo ATP luminescence, 24 h | Potency, µM (highest dose often 92.2 µM), for the others: top-dose activity change, negative = less growth, most hits filed as inhibitors | 360,000 tested, 0.21% active; active = well fitted falling curve with a large enough effect; inconclusive = small, poorly fitted or top-dose-only effect; inactive = no such curve, though single readings can be large or run the other way; also: potency is read from the fitted curve at half-maximal effect; % is scaled to controls: 0 for no effect and ±100 for the full control effect; nearly all actives have a fitted effect of over 50% in size
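Fission yeast RE007 carrying one integrated HIV-1 vpr copy, seeded at OD 0.01 in PMG+AL medium with 23 nL pinned compound. Grown 24 h at 30 degrees; viability read by BacTiter-Glo luminescence after 5 min.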
* = called active by the depositor; ? = inconclusive; · = no result shown; + = active, no number. Unless noted, calls follow the shape of the dose curve; as a rule, active = well fitted curve in the direction sought with a large enough effect; inconclusive = small, poorly fitted or top-dose-only effect, or another doubt; inactive = no such curve, though single readings can be large; an effect the other way counts as inactive or inconclusive.

SMILES	Shiga toxin inh	FBPA Giardia inh	Cycloheximide cs	LmPK inhibitor	TbPYK inhibitor	RE007 growth inh
Cc1cc(/C=C2\SC(N)=NC2=O)c(C)n1-c1ccc(F)cc1	16.0	-25.3%	19.9*	-2.3%	-1.4%	-7.8%
COc1cc(NC(=O)CSc2nc3ccccc3nc2Cc2ccccc2OC)cc(OC)c1	·	·	·	·	1.3%	·
CN(CC1(C)CCCO1)S(=O)(=O)c1ccc(Cl)c(S(N)(=O)=O)c1 (centres undefined)	·	·	·	·	0.0%	·
CCOC(=O)c1c(C)[nH]c(C(=O)N2CCCC(C(=O)c3ccccc3OC)C2)c1C (centres undefined)	27.0	-1.5%	11.6*	2.3%	-0.3%	-21.6%
COC(=O)c1cn(CC(=O)NCc2ccco2)c2ccccc12	50.2*	0.4%	15.0*	4.8%	2.5%	-1.7%
COc1ccc2oc(=O)c(C(=O)N3CCN(c4ccccc4)CC3)cc2c1	78.0	-0.7%	19.2*	1.9%	-5.5%	8.8%
Cc1ccc(C2C(C(=O)c3cc4ccccc4o3)=C(O)C(=O)N2CCN2CCOCC2)cc1 (centres undefined)	34.9	·	17.1	1.1%	-0.6%	10.9%
COc1ccc(N2CCN(C(CNC(=O)C(=O)NCc3cccnc3)c3cccnc3)CC2)cc1 (centres undefined)	·	·	·	·	-2.5%	·
Cc1c(C(=O)N2CCCCC2)oc2ccc(Br)cc12	·	·	·	·	1.0%	-1.0%
Cn1c(=O)n(-c2ccc(F)c(Cl)c2)c(=O)c2sc3ccccc3c21	·	·	·	·	5.5%	·
Cc1ccc(Sc2ccc(N3CCCC(C(=O)Nc4ccc(F)cc4F)C3)nn2)cc1 (centres undefined)	·	·	·	·	2.1%	·
CCOC(=O)CSc1nc2ccc(C)cc2cc1C#N	80.2*	-1.2%	58.9*	5.5%	3.5%	-19.5%
CCc1ccc(C(O)c2ncc(-c3ccc(C)cc3)[nH]2)cc1 (centres undefined)	·	·	·	·	-2.3%	?
Cc1ccc(NC(=O)C(c2ccccc2)N2CCN(C(=O)c3ccco3)CC2)cc1Cl (centres undefined)	·	·	·	·	-6.1%	4.8%
CCOC(=O)c1cc(-c2ccc(OC)cc2)n(CCC(=O)NCc2ccccc2OC)c1C	·	·	·	·	-2.7%	·
CCCCC1C2C(=O)N(c3ccc(C)cc3)C(=O)C2ON1c1ccccc1 (centres undefined)	103.7*	-4.4%	34.7*	1.9%	7.3%	7.2%
Cc1ccc(/C=N/NC(=O)c2cc(C)oc2C)cc1	60.1*	1.6%	53.4*	12.6µM*	-1.7%	-25.6%
CC1CN=C(Nc2ccc(F)cc2)S1 (centres undefined)	-1.4	8.9%	-0.6	0.9%	-7.0%	-1.3%
O=C(NC(=S)Nc1ccccc1Br)c1ccco1	98.5*	-12.8%	53.9*	-4.3%	-5.3%	-3.5%
Cc1cc(N2CCN(C)CC2)nc2ccc(NC(=O)Nc3ccccc3Cl)cc12	·	·	·	·	0.2%	·
Cc1ccc(NC(=O)/C=C/c2ccccc2Cl)cc1Cl	·	·	·	·	0.8%	·
N#Cc1ccc(CN2CC3(CCN(C(=O)c4csnn4)CC3)C2)cc1	·	5.5%	·	·	5.0%	·
CC(=O)N1CCN(C(=O)CC2OC(=O)c3ccccc32)CC1 (centres undefined)	-3.3	-21.6%	1.3	4.7%	-7.5%	44.7µM*
COc1ccc2nc(SCC(C)=O)c(C#N)cc2c1	115.6*	-11.1%	35.6*	-4.7%	0.1%	6.4%
O=c1c(-c2ccccc2)nc(-c2ccccc2)cn1O	19.3	-10.5%	21.3*	-6.4%	2.3%	10.7%
SMILES	Shiga toxin inh	FBPA Giardia inh	Cycloheximide cs	LmPK inhibitor	TbPYK inhibitor	RE007 growth inh
CC(C)(C)NC(=O)c1cc(-c2ccc3c(c2)OCO3)nc2ccccc12	20.1	·	13.6	-3.8%	-2.6%	-8.6%
COC(=O)c1cc(NC(=O)c2ccc(Cn3cc(Cl)cn3)o2)cc(C(=O)OC)c1	-7.8	-0.7%	-5.9	3.1%	-0.4%	9.3%
CCCc1cc(C(N)=O)c(NC(=O)c2ccco2)s1	+	1.9%	28.5*	-2.1%	4.8%	4.5%
COc1ccc(-c2nc3n(c(=O)c2C#N)CCCS3)cc1	-0.1	7.7%	14.5*	4.1%	1.8%	22.7%
CC(=O)Nc1ccc(-c2csc(Nc3ccc(Cl)cn3)n2)cc1	22.8	-3.7%	38.4*	-4.5%	4.3%	6.5%
C/C(Cc1ccccc1)=N\NC(=O)c1cccnc1	8.9	4.0%	13.0	6.2%	1.1%	-7.4%
CN1CCC(O)(c2ccc(F)cc2)C(C(=O)c2ccc(F)cc2)C1 (centres undefined)	·	·	·	·	0.6%	·
CC1=C(C(=O)Nc2cc(Cl)ccc2C)C2(CCCCC2)OC1=O	·	·	·	·	3.6%	·
Cc1c(C=NNc2ccccc2)[nH]c(=O)[nH]c1=O	·	·	·	·	-4.2%	171.8%
CC1CN(c2c(F)c(N)c3c(=O)c(C(=O)O)cn(C4CC4)c3c2F)CC(C)N1 (centres undefined)	-2.2	-1.0%	-4.5	·	-6.5%	·
CC(=O)N1CCc2cc(S(=O)(=O)NCCC(=O)Nc3ccc4c(c3)OCCO4)ccc21	65.9	-1.8%	29.9*	-23.1%	-5.6%	1.0%
Cc1ccc(NC(=O)CSc2nccn2C2CCCC2)cc1	·	·	·	·	1.4%	·
CCc1cc(C(=O)NC(C)C2CCCO2)cs1 (centres undefined)	61.7*	·	39.7*	-2.0%	-4.4%	13.8%
COc1ccc(C(=O)N=c2sc3c(C)ccc(OC)c3n2C)cc1	66.0*	-6.0%	37.1*	-7.4%	-13.5%	7.6%
Nc1ccc(C(=O)N/N=C/c2cccc(Oc3ccccc3)c2)cc1	33.0	-3.3%	30.0*	-0.2%	-9.7%	6.2%
CCOc1ccc(-n2nnnc2-c2nc3ccccc3s2)cc1	137.9*	3.4%	60.1*	-2.1%	-8.2%	-12.0%
Cc1noc(Cn2c(=O)c3ccccc3n(CC(=O)Nc3ccccc3C(F)(F)F)c2=O)n1	·	·	·	·	-1.1%	·
O=C1NC2(CCCCC2)N=C1c1ccc(Br)cc1	-3.9	2.4%	15.0*	-0.8%	1.8%	2.2%
Cc1cc(C)cc(N2C(=O)CSC23C(=O)N(CC(=O)NCCc2ccccc2)c2ccccc23)c1 (centres undefined)	·	·	·	·	1.2%	·
Cc1ccc2cc(/C=N/NC(=O)[C@H]3C[C@@H]3c3ccccc3)c(Cl)nc2c1	9.9	9.3%	15.9*	2.4%	-9.7%	-22.8%
O=C(CC(=O)Nc1ccccc1F)Nc1ccccc1F	7.2	8.4%	6.8	1.7%	-1.1%	-7.1%
O=C(Nc1ccccc1)Nc1csc2ccccc12	147.9*	-11.9%	50.8*	7.1%	-0.8%	4.8%
CN(C)C(=O)c1cc(C(=O)c2ccc(F)cc2Cl)c[nH]1	73.4*	10.9%	49.7*	-1.9%	5.7%	-1.4%
COc1ccccc1OCCn1c(=O)n(C)c2ccccc21	27.6*	-1.9%	20.8*	-3.3%	-8.8%	1.0%
Cc1nc(N=Nc2cc([N+](=O)[O-])ccc2Cl)c(COP(=O)(O)O)c(C=O)c1O	-11.0	22.3µM*	-11.0	·	·	·
COc1ccccc1/C=C/C(=O)Nc1cccnc1	156.4*	12.2%	37.3*	1.5%	0.4%	4.6%

Screening results: PubChem BioAssay, National Center for Advancing Translational Sciences (NCATS)
